# Measurements taken from PMC11006913.
# Numbering of substitutions follows the chain as printed.
# Experiments:
# Test in all cases: PBM; 200 nM protein, PBS
# Conditions in all cases: dsDNA, one strand shown
# NKX2-5 [1] = biological target: NKX2-5 (Homo sapiens, UniProt P52952 125-210, R139K)
# SIX6 [2] = biological target: T1, SIX6 (Homo sapiens, UniProt O95475 114-200, L167I)
# T1 sequence: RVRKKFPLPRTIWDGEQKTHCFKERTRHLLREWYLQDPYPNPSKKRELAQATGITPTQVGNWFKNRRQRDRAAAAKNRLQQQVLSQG
# SIX6 [3] = biological target: T2, SIX6 (Homo sapiens, UniProt O95475 114-200, L143V)
# T2 sequence: T1 sequence with L30V, I54L
# SIX6 [4] = biological target: T3, SIX6 (Homo sapiens, UniProt O95475 114-200, H141N)
# T3 sequence: T1 sequence with H28N, I54L
# SIX6 [5] = biological target: T4, SIX6 (Homo sapiens, UniProt O95475 114-200, T165P)
# T4 sequence: T1 sequence with T52P, I54L
# SIX6 [6] = biological target: T5, SIX6 (Homo sapiens, UniProt O95475 114-200, L167M)
# T5 sequence: T1 sequence with I54M
# SIX6 [7] = biological target: T6, SIX6 (Homo sapiens, UniProt O95475 114-200, L143M)
# T6 sequence: T1 sequence with L30M, I54L
# SIX6 [8] = biological target: T7, SIX6 (Homo sapiens, UniProt O95475 114-200, L143I)
# T7 sequence: T1 sequence with L30I, I54L
# SIX6 [9] = biological target: T8, SIX6 (Homo sapiens, UniProt O95475 114-200, T165G)
# T8 sequence: T1 sequence with T52G, I54L
# SIX6 [10] = biological target: T9, SIX6 (Homo sapiens, UniProt O95475 114-200, T139Q)
# T9 sequence: T1 sequence with T26Q, I54L
# ALX3 [11] = biological target: ALX3 (Homo sapiens, UniProt O95076 139-225, N203Q)
# Chain of ALX3 (Homo sapiens, UniProt O95076 139-225, N203Q) (O95076 139-225 N203Q): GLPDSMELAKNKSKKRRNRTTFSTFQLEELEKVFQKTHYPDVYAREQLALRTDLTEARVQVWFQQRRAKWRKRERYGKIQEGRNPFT
# SIX6 [12] = biological target: T10, SIX6 (Homo sapiens, UniProt O95475 114-200, T165A)
# T10 sequence: T1 sequence with T52A, I54L
# SIX6 [13] = biological target: T11, SIX6 (Homo sapiens, UniProt O95475 114-200, L167V)
# T11 sequence: T1 sequence with I54V
# ALX3 [14] = biological target: ALX3 (Homo sapiens, UniProt O95076 139-225)
# Chain of ALX3 (Homo sapiens, UniProt O95076 139-225) (O95076 139-225): as the sequence (O95076 139-225 N203Q) above, with Q65N counted along it
# SIX6 [15] = biological target: T12, SIX6 (Homo sapiens, UniProt O95475 114-200)
# T12 sequence: T1 sequence with I54L
# ALX3 [16] = biological target: ALX3 (Homo sapiens, UniProt O95076 139-225, L168Q)
# Chain of ALX3 (Homo sapiens, UniProt O95076 139-225, L168Q) (O95076 139-225 L168Q): as the sequence (O95076 139-225 N203Q) above, with L30Q, Q65N counted along it
# SIX6 [17] = biological target: T13, SIX6 (Homo sapiens, UniProt O95475 114-200, T165I)
# T13 sequence: T1 sequence with T52I, I54L
# ALX3 [18] = biological target: ALX3 (Homo sapiens, UniProt O95076 139-225, L168V)
# Chain of ALX3 (Homo sapiens, UniProt O95076 139-225, L168V) (O95076 139-225 L168V): as the sequence (O95076 139-225 N203Q) above, with L30V, Q65N counted along it
# ALX3 [19] = biological target: ALX3 (Homo sapiens, UniProt O95076 139-225, N203S)
# Chain of ALX3 (Homo sapiens, UniProt O95076 139-225, N203S) (O95076 139-225 N203S): as the sequence (O95076 139-225 N203Q) above, with Q65S counted along it
# NKX2-5 [20] = biological target: NKX2-5 (Homo sapiens, UniProt P52952 125-210)
# Chain of NKX2-5 (Homo sapiens, UniProt P52952 125-210) (P52952 125-210): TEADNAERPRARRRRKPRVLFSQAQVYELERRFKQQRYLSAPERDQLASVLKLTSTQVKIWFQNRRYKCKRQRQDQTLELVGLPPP
# HOXB6 [21] = biological target: HOXB6 (Homo sapiens, UniProt P17509 132-218, K202E)
# Chain of HOXB6 (Homo sapiens, UniProt P17509 132-218, K202E) (P17509 132-218 K202E): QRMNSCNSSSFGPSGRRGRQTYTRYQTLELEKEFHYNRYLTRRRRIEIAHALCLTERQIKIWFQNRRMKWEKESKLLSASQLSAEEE
# VAX1 [22] = biological target: VAX1 (Homo sapiens, UniProt Q5SQQ9 86-172)
# Chain of VAX1 (Homo sapiens, UniProt Q5SQQ9 86-172) (Q5SQQ9 86-172): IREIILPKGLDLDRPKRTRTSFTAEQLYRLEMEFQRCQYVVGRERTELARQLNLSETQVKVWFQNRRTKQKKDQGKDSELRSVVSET
# VAX1 [23] = biological target: VAX1 (Homo sapiens, UniProt Q5SQQ9 86-172, T142I)
# Chain of VAX1 (Homo sapiens, UniProt Q5SQQ9 86-172, T142I) (Q5SQQ9 86-172 T142I): as the sequence (Q5SQQ9 86-172) above, with T57I counted along it
# VAX1 [24] = biological target: VAX1 (Homo sapiens, UniProt Q5SQQ9 86-172, K157R)
# Chain of VAX1 (Homo sapiens, UniProt Q5SQQ9 86-172, K157R) (Q5SQQ9 86-172 K157R): as the sequence (Q5SQQ9 86-172) above, with K72R counted along it
# HOXB6 [25] = biological target: HOXB6 (Homo sapiens, UniProt P17509 132-218)
# Chain of HOXB6 (Homo sapiens, UniProt P17509 132-218) (P17509 132-218): as the sequence (P17509 132-218 K202E) above, with E71K counted along it
# PAX4 [26] = biological target: T14, PAX4 (Homo sapiens, UniProt O43316 9-242, R200K)
# T14 sequence: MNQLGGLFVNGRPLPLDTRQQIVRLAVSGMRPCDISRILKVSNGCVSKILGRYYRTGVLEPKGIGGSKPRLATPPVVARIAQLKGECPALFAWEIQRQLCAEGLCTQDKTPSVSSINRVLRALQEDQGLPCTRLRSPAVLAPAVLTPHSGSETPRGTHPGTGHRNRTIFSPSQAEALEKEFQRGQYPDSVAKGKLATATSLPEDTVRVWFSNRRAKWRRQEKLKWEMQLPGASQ
# PAX4 [27] = biological target: T15, PAX4 (Homo sapiens, UniProt O43316 9-242)
# T15 sequence: T14 sequence with K192R
# PAX4 [28] = biological target: T16, PAX4 (Homo sapiens, UniProt O43316 9-242, R200Q)
# T16 sequence: T14 sequence with K192Q
# PAX4 [29] = biological target: T17, PAX4 (Homo sapiens, UniProt O43316 9-242, F177V)
# T17 sequence: T14 sequence with F169V, K192R
# PAX4 [30] = biological target: T18, PAX4 (Homo sapiens, UniProt O43316 9-242, F177Y)
# T18 sequence: T14 sequence with F169Y, K192R
# PAX4 [31] = biological target: T19, PAX4 (Homo sapiens, UniProt O43316 9-242, R227W)
# T19 sequence: T14 sequence with K192R, R219W
# PRRX1 [32] = biological target: PRRX1 (Homo sapiens, UniProt P54821 80-166, F113S)
# Chain of PRRX1 (Homo sapiens, UniProt P54821 80-166, F113S) (P54821 80-166 F113S): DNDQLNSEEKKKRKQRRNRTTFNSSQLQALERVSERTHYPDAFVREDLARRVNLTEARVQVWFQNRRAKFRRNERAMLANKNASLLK
# NKX2-6 [33] = biological target: T20, NKX2-6 (Homo sapiens, UniProt A6NCS4 118-204, R150C)
# T20 sequence: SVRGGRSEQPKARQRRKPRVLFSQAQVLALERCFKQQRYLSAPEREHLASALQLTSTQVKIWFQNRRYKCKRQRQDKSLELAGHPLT
# NKX2-6 [34] = biological target: T21, NKX2-6 (Homo sapiens, UniProt A6NCS4 118-204)
# T21 sequence: T20 sequence with C33R
# NKX2-6 [35] = biological target: T22, NKX2-6 (Homo sapiens, UniProt A6NCS4 118-204, F151L)
# T22 sequence: T20 sequence with C33R, F34L
# NKX3-2 [36] = biological target: NKX3-2 (Homo sapiens, UniProt P78367 192-278, P234S)
# Chain of NKX3-2 (Homo sapiens, UniProt P78367 192-278, P234S) (P78367 192-278 P234S): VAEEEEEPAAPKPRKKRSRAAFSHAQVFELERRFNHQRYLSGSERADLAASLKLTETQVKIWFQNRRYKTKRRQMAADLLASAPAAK
# PRRX1 [37] = biological target: PRRX1 (Homo sapiens, UniProt P54821 80-166)
# Chain of PRRX1 (Homo sapiens, UniProt P54821 80-166) (P54821 80-166): as the sequence (P54821 80-166 F113S) above, with S34F counted along it
# NKX3-2 [38] = biological target: NKX3-2 (Homo sapiens, UniProt P78367 192-278)
# Chain of NKX3-2 (Homo sapiens, UniProt P78367 192-278) (P78367 192-278): as the sequence (P78367 192-278 P234S) above, with S43P counted along it
# HOXD13 [39] = biological target: HOXD13 (Homo sapiens, UniProt P35453 263-343, T313R)
# Chain of HOXD13 (Homo sapiens, UniProt P35453 263-343, T313R) (P35453 263-343 T313R): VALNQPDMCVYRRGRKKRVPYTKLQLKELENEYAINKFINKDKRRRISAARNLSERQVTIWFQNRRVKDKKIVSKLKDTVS
# HOXD13 [40] = biological target: HOXD13 (Homo sapiens, UniProt P35453 263-343)
# Chain of HOXD13 (Homo sapiens, UniProt P35453 263-343) (P35453 263-343): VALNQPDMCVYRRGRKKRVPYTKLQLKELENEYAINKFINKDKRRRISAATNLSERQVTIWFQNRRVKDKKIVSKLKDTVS
# HOXD13 [41] = biological target: HOXD13 (Homo sapiens, UniProt P35453 263-343, T313A)
# Chain of HOXD13 (Homo sapiens, UniProt P35453 263-343, T313A) (P35453 263-343 T313A): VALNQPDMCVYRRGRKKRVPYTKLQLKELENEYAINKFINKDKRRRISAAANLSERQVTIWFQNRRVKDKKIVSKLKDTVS
# Chain of NKX2-5 (Homo sapiens, UniProt P52952 125-210, R139K) (P52952 125-210 R139K): as the sequence (P52952 125-210) above, with R15K counted along it
sequence,measurement,setting,value
CCCCTGCG,binding signal,NKX2-5 [1],"8.68 upbm affinity estimate (log intensity, higher = more binding, comparable within an allelic series)"
same,binding signal,SIX6 [2],"8.92 upbm affinity estimate (log intensity, higher = more binding, comparable within an allelic series)"
same,binding signal,SIX6 [3],"8.67 upbm affinity estimate (log intensity, higher = more binding, comparable within an allelic series)"
same,binding signal,SIX6 [4],"8.89 upbm affinity estimate (log intensity, higher = more binding, comparable within an allelic series)"
same,binding signal,SIX6 [5],"8.67 upbm affinity estimate (log intensity, higher = more binding, comparable within an allelic series)"
same,binding signal,SIX6 [6],"8.87 upbm affinity estimate (log intensity, higher = more binding, comparable within an allelic series)"
same,binding signal,SIX6 [7],"8.77 upbm affinity estimate (log intensity, higher = more binding, comparable within an allelic series)"
same,binding signal,SIX6 [8],"8.85 upbm affinity estimate (log intensity, higher = more binding, comparable within an allelic series)"
same,binding signal,SIX6 [9],"8.87 upbm affinity estimate (log intensity, higher = more binding, comparable within an allelic series)"
same,binding signal,SIX6 [10],"8.92 upbm affinity estimate (log intensity, higher = more binding, comparable within an allelic series)"
same,binding signal,ALX3 [11],"7.65 upbm affinity estimate (log intensity, higher = more binding, comparable within an allelic series)"
same,binding signal,SIX6 [12],"8.91 upbm affinity estimate (log intensity, higher = more binding, comparable within an allelic series)"
same,binding signal,SIX6 [13],"8.9 upbm affinity estimate (log intensity, higher = more binding, comparable within an allelic series)"
same,binding signal,ALX3 [14],"7.85 upbm affinity estimate (log intensity, higher = more binding, comparable within an allelic series)"
same,binding signal,SIX6 [15],"8.87 upbm affinity estimate (log intensity, higher = more binding, comparable within an allelic series)"
same,binding signal,ALX3 [16],"7.61 upbm affinity estimate (log intensity, higher = more binding, comparable within an allelic series)"
same,binding signal,SIX6 [17],"8.84 upbm affinity estimate (log intensity, higher = more binding, comparable within an allelic series)"
same,binding signal,ALX3 [18],"7.71 upbm affinity estimate (log intensity, higher = more binding, comparable within an allelic series)"
same,binding signal,ALX3 [19],"7.66 upbm affinity estimate (log intensity, higher = more binding, comparable within an allelic series)"
same,binding signal,NKX2-5 [20],"8.4 upbm affinity estimate (log intensity, higher = more binding, comparable within an allelic series)"
CCTACGGA,binding signal,NKX2-5 [1],"8.68 upbm affinity estimate (log intensity, higher = more binding, comparable within an allelic series)"
same,binding signal,HOXB6 [21],"9.05 upbm affinity estimate (log intensity, higher = more binding, comparable within an allelic series)"
same,binding signal,VAX1 [22],"7.04 upbm affinity estimate (log intensity, higher = more binding, comparable within an allelic series)"
same,binding signal,VAX1 [23],"7.2 upbm affinity estimate (log intensity, higher = more binding, comparable within an allelic series)"
same,binding signal,VAX1 [24],"7.03 upbm affinity estimate (log intensity, higher = more binding, comparable within an allelic series)"
same,binding signal,NKX2-5 [20],"8.68 upbm affinity estimate (log intensity, higher = more binding, comparable within an allelic series)"
same,binding signal,HOXB6 [25],"8.95 upbm affinity estimate (log intensity, higher = more binding, comparable within an allelic series)"
GCTGGGCC,binding signal,NKX2-5 [1],"8.63 upbm affinity estimate (log intensity, higher = more binding, comparable within an allelic series)"
same,binding signal,PAX4 [26],"9.06 upbm affinity estimate (log intensity, higher = more binding, comparable within an allelic series)"
same,binding signal,PAX4 [27],"9.06 upbm affinity estimate (log intensity, higher = more binding, comparable within an allelic series)"
same,binding signal,ALX3 [11],"7.66 upbm affinity estimate (log intensity, higher = more binding, comparable within an allelic series)"
same,binding signal,PAX4 [28],"9.13 upbm affinity estimate (log intensity, higher = more binding, comparable within an allelic series)"
same,binding signal,PAX4 [29],"8.94 upbm affinity estimate (log intensity, higher = more binding, comparable within an allelic series)"
same,binding signal,ALX3 [14],"7.62 upbm affinity estimate (log intensity, higher = more binding, comparable within an allelic series)"
same,binding signal,PAX4 [30],"9.03 upbm affinity estimate (log intensity, higher = more binding, comparable within an allelic series)"
same,binding signal,ALX3 [16],"7.58 upbm affinity estimate (log intensity, higher = more binding, comparable within an allelic series)"
same,binding signal,ALX3 [18],"7.61 upbm affinity estimate (log intensity, higher = more binding, comparable within an allelic series)"
same,binding signal,PAX4 [31],"9.05 upbm affinity estimate (log intensity, higher = more binding, comparable within an allelic series)"
same,binding signal,ALX3 [19],"7.64 upbm affinity estimate (log intensity, higher = more binding, comparable within an allelic series)"
same,binding signal,NKX2-5 [20],"8.61 upbm affinity estimate (log intensity, higher = more binding, comparable within an allelic series)"
CACTTAGC,binding signal,NKX2-5 [1],"12.6 upbm affinity estimate (log intensity, higher = more binding, comparable within an allelic series)"
same,binding signal,PRRX1 [32],"9.83 upbm affinity estimate (log intensity, higher = more binding, comparable within an allelic series)"
same,binding signal,NKX2-6 [33],"11.7 upbm affinity estimate (log intensity, higher = more binding, comparable within an allelic series)"
same,binding signal,NKX2-6 [34],"13.5 upbm affinity estimate (log intensity, higher = more binding, comparable within an allelic series)"
same,binding signal,NKX2-6 [35],"10.8 upbm affinity estimate (log intensity, higher = more binding, comparable within an allelic series)"
same,binding signal,NKX3-2 [36],"12.9 upbm affinity estimate (log intensity, higher = more binding, comparable within an allelic series)"
same,binding signal,PRRX1 [37],"11.8 upbm affinity estimate (log intensity, higher = more binding, comparable within an allelic series)"
same,binding signal,NKX2-5 [20],"12.5 upbm affinity estimate (log intensity, higher = more binding, comparable within an allelic series)"
same,binding signal,NKX3-2 [38],"13 upbm affinity estimate (log intensity, higher = more binding, comparable within an allelic series)"
CGGTGGGC,binding signal,NKX2-5 [1],"9.02 upbm affinity estimate (log intensity, higher = more binding, comparable within an allelic series)"
same,binding signal,PAX4 [26],"9.41 upbm affinity estimate (log intensity, higher = more binding, comparable within an allelic series)"
same,binding signal,PAX4 [27],"9.5 upbm affinity estimate (log intensity, higher = more binding, comparable within an allelic series)"
same,binding signal,NKX2-6 [33],"9.22 upbm affinity estimate (log intensity, higher = more binding, comparable within an allelic series)"
same,binding signal,HOXD13 [39],"9.46 upbm affinity estimate (log intensity, higher = more binding, comparable within an allelic series)"
same,binding signal,PAX4 [28],"9.39 upbm affinity estimate (log intensity, higher = more binding, comparable within an allelic series)"
same,binding signal,HOXD13 [40],"9.53 upbm affinity estimate (log intensity, higher = more binding, comparable within an allelic series)"
same,binding signal,PAX4 [29],"9.14 upbm affinity estimate (log intensity, higher = more binding, comparable within an allelic series)"
same,binding signal,PAX4 [30],"9.14 upbm affinity estimate (log intensity, higher = more binding, comparable within an allelic series)"
same,binding signal,HOXD13 [41],"9.44 upbm affinity estimate (log intensity, higher = more binding, comparable within an allelic series)"
same,binding signal,PAX4 [31],"9.26 upbm affinity estimate (log intensity, higher = more binding, comparable within an allelic series)"
same,binding signal,NKX2-5 [20],"9.07 upbm affinity estimate (log intensity, higher = more binding, comparable within an allelic series)"
